# From ChEMBL document CHEMBL3433997, “St. Jude Leishmania screening dataset” (2016)
# How the values were obtained:
# Assay type in all cases: functional
# [1] = molecular target: Solute carrier family 2, facilitated glucose transporter member 1 (Homo sapiens) (UniProt P11166); experiment: ST_JUDE_LEISH: Cytotoxicity at 2uM final concentration against transgenic Leishmania Mexicana promastigotes LmGLUT1 that are glucose transport deficient and complemented with the human glucose transporter GLUT1. Activity is measured by DNA content using SYBR green in vitro
# Chain of Solute carrier family 2, facilitated glucose transporter member 1 (Homo sapiens) (P11166 whole entry): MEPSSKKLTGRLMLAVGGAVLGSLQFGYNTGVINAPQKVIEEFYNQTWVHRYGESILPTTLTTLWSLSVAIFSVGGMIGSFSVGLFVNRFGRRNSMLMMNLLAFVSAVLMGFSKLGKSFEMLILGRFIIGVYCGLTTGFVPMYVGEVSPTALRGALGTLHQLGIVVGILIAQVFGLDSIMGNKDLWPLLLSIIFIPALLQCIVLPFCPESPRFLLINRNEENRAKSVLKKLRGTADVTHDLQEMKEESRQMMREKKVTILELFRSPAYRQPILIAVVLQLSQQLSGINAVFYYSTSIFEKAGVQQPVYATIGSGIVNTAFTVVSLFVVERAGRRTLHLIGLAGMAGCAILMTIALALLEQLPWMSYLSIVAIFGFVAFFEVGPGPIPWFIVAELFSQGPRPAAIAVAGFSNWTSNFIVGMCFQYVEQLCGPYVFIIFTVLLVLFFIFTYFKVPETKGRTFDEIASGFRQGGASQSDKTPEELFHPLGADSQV
# [2] = molecular target: Hexose transporter 1 (Plasmodium falciparum) (UniProt O97467); experiment: ST_JUDE_LEISH: Cytotoxicity at 2uM final concentration against transgenic Leishmania Mexicana promastigotes LmPfHT that are glucose transport deficient and complemented with the Plasmodium falciparum hexose transporter. Activity is measured by DNA content using SYBR green in vitro
# [3] = molecular target: Glucose transporter (Leishmania mexicana) (UniProt O61059); experiment: ST_JUDE_LEISH: Cytotoxicity at 2uM final concentration against transgenic Leishmania Mexicana promastigotes LmGT2 that are glucose transport deficient and complemented with the L. Mexicana glucose transporter 2. Activity is measured by DNA content using SYBR green in vitro
Compound,inhibition [1] [%],inhibition [2] [%],inhibition [3] [%]
CN1CCC(Oc2ccc(CN3CC[C@H](NC(=O)c4cccc(C#N)c4)C3)c3ccccc23)C1 (stereo partly specified),-0.8,1.42,2.12
COc1ccc(C=NN=c2cc(C)[nH]c3c(C)cccc23)c2ccccc12,1.53,1.31,5.67
O=C(Nc1ccc2ccccc2c1)c1ccc(CN2CCC(Cc3ccccc3)CC2)cc1,-2.67,-3.63,7.65
O=C(Nc1ccc(Cl)c(Cl)c1)Nc1cc(C(F)(F)F)ccc1Cl,-0.56,1.37,1.28
Cc1ccc2c(c1)nc(N)n2C[C@H](O)c1ccccc1,1.01,1.37,1.1
CN1CCC(NCc2ccc(-c3ccc(C(F)(F)F)cc3)cc2)CC1,-0.71,-0.76,0.62
O=C(/C=C/c1ccc(Cl)c(Cl)c1)NCCCCCN1CCC(NC(=O)Nc2cccc(Cl)c2)CC1,3.22,4.71,3.33
O=C(Nc1cccc(-c2cccc(-c3nc4cc(F)ccc4[nH]3)c2)c1)Nc1ccc(F)c(F)c1F,7.82,7.26,7.83
O=c1c(NCCCN(Cc2ccc(F)cc2)c2ccccn2)c(NCc2cccnc2)c1=O,1.33,1.81,1.65
CC(C)COc1ccc2ccccc2c1CNCCCCCCNCc1c(OCC(C)C)ccc2ccccc12,86.6,88.5,27.7
O=C(N[C@H]1CCN(Cc2ccc(OCCN3CCCC3)c(Cl)c2)C1)c1ccc(Cl)c(Cl)c1,8.03,16.6,6.8
CN1CCN(c2cccc(NC(=O)c3ccc(-c4ccc(C#N)cc4)cc3)c2)CC1,8.25,3.32,5.96
C=CCOc1ccc2ccccc2c1CNCCCCCCNCc1c(OCC=C)ccc2ccccc12,4.33,5.37,1.05
O=C(Nc1ccc(-c2cccc(-c3nc4cc(F)ccc4[nH]3)c2)cc1)c1ccncc1,13.9,14.2,12.9
COc1cc(C(=O)NC2CCN(Cc3ccccc3)CC2)ccc1-c1nc2c(Cl)cc(C(F)(F)F)cc2[nH]1,5.51,3.32,3.49
O=S(=O)(NC1CCN(c2ccnc3cc(Cl)ccc23)C1)c1cccc(F)c1 (stereo unspecified),10.1,9.98,11.4
CCCCc1cc(N2CCC(NC(C)=O)C2)nc(Nc2ccc(C)cc2)n1 (stereo unspecified),10.9,2.45,5.78
